{"source": "PubChem BioAssay (Tox21)", "note": "The source made the active and inactive calls. Calls come from the whole dose curve; as a rule, active = well fitted curve in the direction sought with a large enough effect in the repeat runs; inconclusive = weak or mixed curves; inactive = flat fitted curve, though single readings scatter. % is set by controls: 0 for no effect and ±100 for the full control effect."}
{"test": "qHTS assay to test for compound auto fluorescence at 535 nm (green) in HepG2 cells (AID 720675)", "settings": "green autofluorescence 485/535 nm, 1 h; series mostly up to 46 µM; fluorescence, % of fluorescein control: at the top concentration", "from_the_text": "National Center for Advancing Translational Sciences [NCATS]\nNIH Chemical Genomics Center [NCGC]\nU.S. Environmental Protection Agency [EPA]\nNational Institutes of Environmental Health Sciences [NIEHS]\nNational Toxicology Program [NTP]\nU.S. Food and Drug Administration [FDA]\nCompound auto fluorescence often interferes with screening of the compound library against various biological targets and signaling pathways. Some of these compounds may have fluorophoric properties. Such properties may interfere with the assay outputs resulting in false positives and/or negatives. To decrease such complications and ensure the compound activities are relevant in terms of biological response, the Tox21 10K compound library was screened for auto fluorescence.\nFrom the fluorophores used as reporter signals in our screening assays, the auto fluorescence equivalencies of compounds against three fluorophores have been evaluated: Triamterene, Fluorescein and Rose Bengal sodium for blue, green and red fluorescence, respectively. The fluorescence intensities were measured using Excitation/Emission wavelengths at 405/460nm, 485/535nm and 540/590nm for blue, green and red labels, respectively. This assay includes the green fluorescence data.\nTox21 Assay Protocol Summary:\n2,000 HepG2 cells in 5 uL of culture medium (MEM containing 10% FBS) per well were dispensed into black wall/clear bottom 1536-well plates using a Multidrop Combi Dispenser (ThermoFisher Scientific, Waltham, MA). The assay plates were incubated overnight at 37 C to allow cell attachment to the well bottom, followed by the transfer of 23 nL compound or DMSO vehicle by a pintool work station (Kalypsys , San Diego, CA). After the assay plates were incubated for 1 hr at 37 C and 5% CO2, fluorescence intensities in the assay plates were measured by an Envision (PerkinElmer, Shelton, CT) plate reader using three labels for measuring blue, green and red fluorescence at […] 460, 535 and 590 nm respectively."}
{"compound": "Cn1c(O)c(N=NC(N)=S)c2ccccc21", "fluorescence, % of fluorescein control": "-0.0236% (inactive)"}
{"compound": "CCCCC(C)(O)C/C=C/[C@H]1[C@H](O)CC(=O)[C@@H]1CCCCCCC(=O)OC", "note": "(stereo not given in full)", "fluorescence, % of fluorescein control": "-0.0406% (inactive)"}
{"compound": "CC(C)(C)CC(C)(C)c1cc(Cc2cc(C(C)(C)CC(C)(C)C)cc(-n3nc4ccccc4n3)c2O)c(O)c(-n2nc3ccccc3n2)c1", "fluorescence, % of fluorescein control": "0.0364% (inactive)"}
{"compound": "O=C1NCCN1c1ncc([N+](=O)[O-])s1", "fluorescence, % of fluorescein control": "-0.159% [at 18.6 µM] (inactive)"}
{"compound": "CCOC(=O)CCC(=O)O[C@H]1[C@H](O[C@@H]2[C@@H](C)[C@H](O[C@H]3C[C@@](C)(OC)[C@@H](O)[C@H](C)O3)[C@@H](C)C(=O)O[C@H](CC)[C@@](C)(O)[C@H](O)[C@@H](C)C(=O)[C@H](C)C[C@@]2(C)O)O[C@H](C)C[C@@H]1N(C)C", "fluorescence, % of fluorescein control": "-0.0288% (inactive)"}
{"compound": "CC[N+](C)(C)Cc1ccccc1Br", "fluorescence, % of fluorescein control": "-0.0258% [at 18.6 µM] (inactive)"}
{"compound": "CCNC(=O)[C@@H]1CCCN1C(=O)[C@H](CCCN=C(N)N)NC(=O)[C@H](CC(C)C)NC(=O)[C@@H](Cc1c[nH]c2ccccc12)NC(=O)[C@H](Cc1ccc(O)cc1)NC(=O)[C@H](CO)NC(=O)[C@H](Cc1c[nH]c2ccccc12)NC(=O)[C@H](Cc1cnc[nH]1)NC(=O)[C@@H]1CCC(=O)N1", "fluorescence, % of fluorescein control": "0.173% (inactive)"}
{"compound": "COC(=O)CCC(=O)CN", "fluorescence, % of fluorescein control": "0.0398% (inactive)"}
{"compound": "CC1CCCC1", "fluorescence, % of fluorescein control": "-0.037% [at 91.3 µM] (inactive)"}
{"compound": "CO[C@H]1C[C@H](O[C@H]2[C@H](C)[C@@H](O[C@@H]3O[C@H](C)C[C@H](N(C)C)[C@H]3OC(C)=O)[C@@H](C)C[C@]3(CO3)C(=O)[C@H](C)[C@@H](OC(C)=O)[C@@H](C)[C@@H](C)OC(=O)[C@@H]2C)O[C@@H](C)[C@@H]1OC(C)=O", "fluorescence, % of fluorescein control": "-0.0684% [at 18.6 µM] (inactive)"}
{"compound": "CC(C(=O)O)c1ccc(N2Cc3ccccc3C2=O)cc1", "note": "(stereo not given)", "fluorescence, % of fluorescein control": "0.0018% (inactive)"}
{"compound": "CC1(C)S[C@@H]2[C@H](NC(=O)C(C(=O)O)c3ccsc3)C(=O)N2[C@H]1C(=O)O", "note": "(stereo not given in full)", "fluorescence, % of fluorescein control": "0.0246% (inactive)"}
{"compound": "CC(=O)O[C@H]1C[C@@]2(C)[C@@H](C[C@@H](O)[C@H]3[C@@]4(C)CC[C@@H](O)[C@@H](C)[C@@H]4CC[C@@]32C)/C1=C(\\CCC=C(C)C)C(=O)O", "fluorescence, % of fluorescein control": "-0.0819% (inactive)"}
{"compound": "CCOC(=O)c1cc(-c2ccccc2)nc2ccc(C)cc12", "fluorescence, % of fluorescein control": "-0.0258% (inactive)"}
{"compound": "CCCC(=O)O[C@]1(C(=O)COC(=O)CC)[C@@H](C)C[C@H]2[C@@H]3CCC4=CC(=O)C=C[C@]4(C)[C@@]3(F)[C@@H](O)C[C@@]21C", "fluorescence, % of fluorescein control": "-0.158% (inactive)"}
{"compound": "NCCCC[C@H](N)C(=O)O", "fluorescence, % of fluorescein control": "-0.0044% (inactive)"}
{"compound": "C[C@@H]1C/C=C/C=C/C=C/C=C/[C@H](O[C@@H]2O[C@H](C)[C@@H](O)[C@H](N)[C@@H]2O)C[C@@H]2O[C@](O)(C[C@@H](O)C[C@H]3O[C@@H]3/C=C/C(=O)O1)C[C@H](O)[C@H]2C(=O)O", "fluorescence, % of fluorescein control": "0.134% (inactive)"}
{"compound": "CCCC(=O)O[C@]1(C(=O)COC(C)=O)CC[C@H]2[C@@H]3C[C@H](F)C4=CC(=O)C=C[C@]4(C)[C@@]3(F)[C@@H](O)C[C@@]21C", "fluorescence, % of fluorescein control": "0.0113% (inactive)"}
{"compound": "NC(=O)C[C@@H](N)C(=O)O", "fluorescence, % of fluorescein control": "-0.0626% (inactive)"}
{"compound": "CN[C@@H]1[C@H](O[C@H]2[C@H](O[C@H]3[C@H](O)[C@@H](O)[C@H](N=C(N)N)[C@@H](O)[C@@H]3N=C(N)N)O[C@@H](C)[C@]2(O)CO)O[C@@H](CO)[C@H](O)[C@H]1O", "fluorescence, % of fluorescein control": "-0.0792% (inactive)"}
{"compound": "C[N+](C)(CCCCCC[N+](C)(C)C1c2ccccc2-c2ccccc21)C1c2ccccc2-c2ccccc21", "fluorescence, % of fluorescein control": "-0.198% (inactive)"}
{"compound": "CCCCCCCCCCCCCCCCCCCCCC(=O)Nc1ccn([C@@H]2O[C@H](CO)[C@@H](O)[C@@H]2O)c(=O)n1", "fluorescence, % of fluorescein control": "-0.0065% (inactive)"}
{"compound": "CC(=O)Nc1c(I)c(C(=O)N[C@H]2C(O)O[C@H](CO)[C@@H](O)[C@@H]2O)c(I)c(N(C)C(C)=O)c1I", "note": "(stereo not given in full)", "fluorescence, % of fluorescein control": "-0.144% [at 18.6 µM] (inactive)"}
{"compound": "CC(C)CN(C[C@@H](O)[C@H](Cc1ccccc1)NC(=O)O[C@H]1CO[C@H]2OCC[C@H]21)S(=O)(=O)c1ccc(N)cc1", "fluorescence, % of fluorescein control": "0.0541% (inactive)"}
{"compound": "COc1ccc(C[C@@H](C)NC[C@H](O)c2ccc(O)c(NC=O)c2)cc1", "fluorescence, % of fluorescein control": "0.0854% (inactive)"}
{"compound": "NC(=O)OC[C@@H]1[C@H](NC(=O)/C(=N\\OCC(=O)O)c2csc(N)n2)C(=O)N1S(=O)(=O)O", "fluorescence, % of fluorescein control": "-0.0297% (inactive)"}
{"compound": "CS(=O)(=O)Nc1cc2occ(NC=O)c(=O)c2cc1Oc1ccccc1", "fluorescence, % of fluorescein control": "-0.0119% (inactive)"}
{"compound": "C[C@@H]1C[C@H]2C3C[C@H](F)C4=CC(=O)C=CC4(C)[C@@]3(F)[C@@H](O)CC2(C)[C@@]1(O)C(=O)COC(=O)C(C)(C)C", "note": "(stereo not given in full)", "fluorescence, % of fluorescein control": "0.028% (inactive)"}
{"compound": "CC(C)c1nc(N(C)S(C)(=O)=O)nc(-c2ccc(F)cc2)c1/C=C/C(O)CC(O)CC(=O)O", "note": "(stereo not given)", "fluorescence, % of fluorescein control": "0.0073% (inactive)"}
{"compound": "CN(C)CC/C=C1/c2ccccc2CSc2ccccc21", "fluorescence, % of fluorescein control": "-0.0707% [at 18.6 µM] (inactive)"}
{"compound": "O=[N+]([O-])c1c(Cl)cccc1-c1c[nH]cc1Cl", "fluorescence, % of fluorescein control": "-0.0033% (inactive)"}
{"compound": "CC1(C)S[C@@H]2[C@H](NC(=O)[C@H](N)c3ccccc3)C(=O)N2[C@H]1C(=O)OCOC(=O)[C@@H]1N2C(=O)C[C@H]2S(=O)(=O)C1(C)C", "fluorescence, % of fluorescein control": "0.0477% (inactive)"}
{"compound": "CC(=O)N[C@@H]([C@@H](O)[C@H](O)[C@H](O)CO)[C@@H](O)CC(=O)C(=O)O", "fluorescence, % of fluorescein control": "-0.0336% (inactive)"}
{"compound": "CCOC(=O)Cc1cccc(-c2cc(CCCCCCc3ccc(O[C@H]4O[C@H](COC(C)=O)[C@@H](OC(C)=O)[C@H](OC(C)=O)[C@@H]4OC(C)=O)c(-c4cccc(CC(=O)OCC)c4)c3)ccc2O[C@H]2O[C@H](COC(C)=O)[C@@H](OC(C)=O)[C@H](OC(C)=O)[C@@H]2OC(C)=O)c1", "fluorescence, % of fluorescein control": "-0.0869% (inactive)"}
{"compound": "OC(CN1CCCCC1)c1cc(-c2ccccc2)on1", "note": "(stereo not given)", "fluorescence, % of fluorescein control": "0.058% (inactive)"}
{"compound": "O=[n+]1ccn([O-])c2ccccc21", "fluorescence, % of fluorescein control": "0.0227% (inactive)"}
{"compound": "CC[C@@H](C(=O)O)[C@@H]1O[C@@H]([C@@H](C)[C@H](O)[C@H](C)C(=O)[C@H](CC)[C@H]2O[C@]3(C=C[C@@H](O)[C@]4(CC[C@@](C)([C@H]5CC[C@](O)(CC)[C@H](C)O5)O4)O3)[C@H](C)C[C@@H]2C)[C@@H](C)C[C@@H]1C", "fluorescence, % of fluorescein control": "0.0059% (inactive)"}
{"compound": "COCC1=C(C(=O)OC(C)OC(=O)OC(C)C)N2C(=O)[C@@H](NC(=O)/C(=N\\OC)c3csc(N)n3)[C@H]2SC1", "note": "(stereo not given in full)", "Potency": "inactive"}
{"compound": "O=C1NC(=O)[C@H]2[C@@H]1[C@@H]1C=C[C@H]2C1", "fluorescence, % of fluorescein control": "0.0743% (inactive)"}
{"compound": "Nc1ccn(C[C@@H](CO)OCP(=O)(O)O)c(=O)n1", "fluorescence, % of fluorescein control": "-0.0022% (inactive)"}
